Screens deposited in PubChem BioAssay by National Center for Advancing Translational Sciences (NCATS).
Shown are actives, neighbours in structure and some others; about 12% of the full set was active somewhere.
PLK1 PBD inh: qHTS for Inhibitors of PLK1-PDB (polo-like kinase 1 - polo-box domain): Primary Screen. Serine/threonine-protein kinase PLK1 (Homo sapiens), P53350. Plk1 PBD binding of FITC phosphopeptide, fluorescence polarization. Potency, µM, inactives show max response, negative = inhibition, hits mostly inhibitors. 360,000 tested, 2.8% active. AID 720504, 2013; further: potency means the concentration at half of the fitted maximal effect; series mostly up to about 57 µM; on the % scale 0 is the no-effect control and ±100 the full control effect; nearly all actives have a fitted effect of over 65% in size
JMJD2A Tudor inh: qHTS Assay for Inhibitors of JMJD2A-Tudor Domain | Lysine-specific demethylase 4A (Homo sapiens), O75164 | AlphaScreen JMJD2A-Tudor / H3K4me3 peptide binding | Potency, µM (series often up to 114 µM), for inactives: at the top dose activity change, negative = inhibition, actives largely listed as inhibitors | 390,000 tested, 4.4% active | AID 504339, 2011; further: potency means the concentration at half of the fitted maximal effect; on the % scale 0 is the no-effect control and ±100 the full control effect; nearly all actives have a fitted effect of over 50% in size
PI5P4Ka inh: qHTS for Inhibitors of phosphatidylinositol 5-phosphate 4-kinase (PI5P4K). max response, %. PI5P4Kalpha enzyme, ADP-Glo luminescence, 60 min; hits give low values. 330,000 tested, 1.2% active; active means max response of -50% or lower; inconclusive means between -30% and -50%; inactive means -30% or higher; further: value at the top dose of about 77 µM; on the % scale 0 is the no-effect control and ±100 the full control effect
Target sequence (P48426 whole entry, looked up): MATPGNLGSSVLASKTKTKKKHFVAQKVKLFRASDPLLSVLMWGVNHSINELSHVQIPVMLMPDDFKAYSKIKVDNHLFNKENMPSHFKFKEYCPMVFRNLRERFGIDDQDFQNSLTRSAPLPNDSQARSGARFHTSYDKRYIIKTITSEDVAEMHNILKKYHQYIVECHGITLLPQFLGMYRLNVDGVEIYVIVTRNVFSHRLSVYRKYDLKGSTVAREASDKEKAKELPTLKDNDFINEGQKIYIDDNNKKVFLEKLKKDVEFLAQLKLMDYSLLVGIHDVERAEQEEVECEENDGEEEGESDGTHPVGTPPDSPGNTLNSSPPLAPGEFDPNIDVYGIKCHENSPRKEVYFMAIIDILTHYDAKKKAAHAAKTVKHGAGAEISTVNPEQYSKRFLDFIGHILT
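PI5P4Kalpha ADP-Glo assay; 5 microM ATP final; 60 min RT reaction; HEPES pH 7.4/EGTA/CHAPS, 5% DMSO; controls lacking substrate or enzyme; luminescent end-point.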
G9a inh: qHTS Assay for Inhibitors of Histone Lysine Methyltransferase G9a; Histone-lysine N-methyltransferase EHMT2 (Homo sapiens), Q96KQ7; G9a H3K9 monomethylation, AlphaScreen, 2 h; Potency, µM (highest dose often 102 µM), inactives show at the highest dose activity, negative = inhibition, hits mostly inhibitors; 350,000 tested, 8.8% active; further: potency means the concentration at half of the fitted maximal effect; on the % scale 0 is the no-effect control and ±100 the full control effect; nearly all actives have a fitted effect of over 75% in size
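AlphaScreen read-out: biotin-H3K9 peptide (500 nM) methylation by 20 nM enzyme with 20 uM SAM, 2 h at room temperature after 15 min compound preincubation; anti-monomethyl H3K9 antibody plus donor/acceptor beads, 10 min dark.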
HP1b chromo inh: HTS for Inhibitors of HP1-beta Chromodomain Interactions with Methylated Histone Tails | Chromobox protein homolog 1 (Homo sapiens), P83916 | 390,000 tested, 0.56% active | AlphaScreen HP1-beta / biotin-H3K9me3 peptide binding | Potency, µM (highest dose often 114 µM), for inactives: at the top dose activity change, negative = inhibition, hits mostly inhibitors | AID 540317, 2011; further: potency means the concentration at half of the fitted maximal effect; nearly all actives have a fitted effect of over 70% in size
Target sequence (P83916 whole entry, looked up): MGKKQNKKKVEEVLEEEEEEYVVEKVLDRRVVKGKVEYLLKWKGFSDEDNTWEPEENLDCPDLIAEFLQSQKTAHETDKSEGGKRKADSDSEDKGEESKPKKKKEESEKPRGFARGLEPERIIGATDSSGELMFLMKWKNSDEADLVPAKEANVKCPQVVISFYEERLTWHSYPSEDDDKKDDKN
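AlphaScreen: HP1-beta (50 nM) preformed 30 min with biotin-H3(1-18)K9me3 peptide (50 nM) in PBS pH 7.4, 0.01% Tween-20. Compound added for 30 min at RT, then streptavidin donor/nickel chelate acceptor beads (10 ug/mL) for 30 min.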
BAZ2B inh: qHTS Assay for Inhibitors of BAZ2B; Bromodomain adjacent to zinc finger domain protein 2B (Homo sapiens), Q9UIF8; AlphaScreen BAZ2B-H3K14Ac peptide displacement; Potency, µM (highest dose often 114 µM), for the others: at the highest dose activity change, negative = inhibition, hits mostly inhibitors; 360,000 tested, 4.4% active; further: potency means the concentration at half of the fitted maximal effect; on the % scale 0 is the no-effect control and ±100 the full control effect; nearly all actives have a fitted effect of over 60% in size
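Multi-concentration screen (max 110 uM) measuring displacement of acetylated histone H3 peptide from BAZ2B by AlphaScreen, using 50 nM protein, 50 nM peptide and 10 ug/mL streptavidin donor plus Ni-chelate acceptor beads.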
* = called active by the depositor; ? = inconclusive; · = not tested or not shown; ! = not confirmed by another sample; [ ] = remark or other dose. Unless noted, the call rests on the fitted dose curve; in most records, active means well fitted curve in the direction sought with a large enough effect; inconclusive means small, poorly fitted or top-dose-only effect, or another doubt; inactive means no such curve, though single readings can be large; an effect the other way counts as inactive or inconclusive.

SMILES | PLK1 PBD inh | JMJD2A Tudor inh | PI5P4Ka inh | G9a inh | HP1b chromo inh | BAZ2B inh
Cc1ccc(S(=O)(=O)CNC(=S)c2ccc3ccccc3c2)cc1 | ? | ? | -12 | 8.9µM* | -18% | ?
COc1ccc(CCNC(=O)c2cc(-c3ccccc3O)n[nH]2)cc1OC | -2% | 15% | -1 | -38%[12.7 µM] | 29% | ?
Cc1cccc(Nc2nnc(SCC(=O)N(C)C3CCS(=O)(=O)C3)s2)c1C (configuration not stated) | -2% | -8% | 4 | 13%[59 µM] | 22% | -4%
Cc1ccc(NC(=S)N/N=C2\CC3CC=CC23)c(C)c1 (configuration not stated) | ? | ? | -20 | ? | -8% | -34%
c1ccc(-c2ccc(C3=Nn4c(Cn5nnc6ccccc65)nnc4SC3)cc2)cc1 | 4.7µM* | ? | ? | 8.9µM* | 16µM* | 6%[57.1 µM]
O=C(Cc1ccc(Br)cc1)NC1CCCc2ccccc21 (configuration not stated) | 0% | -2% | 2 | 9% | 27% | -1%
CNS(=O)(=O)c1cc(N)ccc1C | -9% | -19% | 10 | 0% | 14% | -5%
COc1ccc(C(=O)NC(=S)N2CCCC2)cc1 | -13% | -18% | -1 | · | 11% | -3%
CC1=C(C(=O)OCc2ccccc2)C(c2cccc(Cl)c2Cl)NC(=O)N1CCCCCC(=O)O (configuration not stated) | -6% | -8% | -3 | ? | 24% | -10%
O=C1CSC2(CCN(CCCN3c4ccccc4Sc4ccc(Cl)cc43)CC2)N1 | · | · | · | 18µM* | · | ·
CC(C)C(=O)N1CCC(n2nccc2NC(=O)CCc2ccccc2)CC1 | 3.4µM* | 25µM* | -22 | 2% | 9% | -2%[57.1 µM]
Cc1ccc2occ(CC(=O)Nc3c(C(=O)Nc4ccc(Cl)cc4)oc4ccccc34)c2c1 | · | -9% | · | 0%[59 µM] | 41% | -3%
Cc1ccc(C(=O)NCCN2CCC(n3c(=O)[nH]c4ccccc43)CC2)cc1F | -8% | · | -1 | · | · | ·
Cc1cccc(Nc2ncnc3c2cnn3Cc2ccccc2)c1 | 24µM* | ? | -11 | 50µM* | 23% | ?
Cc1ccc(C(=O)Nc2nc3nc(C)cc(=O)n3[nH]2)cc1 | · | ? | · | 12%[59 µM] | -9% | -4%
Cc1cccc(NCc2n[nH]c(=S)n2-c2ccccc2)c1 | -16% | -98% | -2 | ? | -24% | ?
CCCc1nnc(NC(=O)CCS(=O)(=O)Cc2ccccc2)s1 | -19% | -7% | -5 | 45µM* | 15% | 7%
Cc1c(C(=O)NCc2n[nH]c(=S)n2-c2ccc(F)cc2)cccc1[N+](=O)[O-] | -1% | 40µM* | -1 | 10µM* | 52% | 3%
O=C(COC(=O)CSc1ccc([N+](=O)[O-])cc1)NC1CCCCCCC1 | 24µM* | ? | ? | 45µM* | ? | -8%
O=C(CNCCC1=CCCCC1)Nc1ccccc1N1CCCCC1 | -9% | 5.6µM* | · | 1.8µM* | ? | 50µM*
COc1ccc(OC)c(/C(C)=N/Nc2ccc(C(=O)O)cc2)c1 | -1% | -7% | 1 | 14µM* | 27% | -22%
COc1ccc(OC)c(C2C(C#N)=C(N)Oc3cc(C)[nH]c(=O)c32)c1 (configuration not stated) | 1% | ? | 1 | 7%[2.33 µM] | 31% | -3%
CCCCN(C)CCCNC(=O)C1CCC(CNS(=O)(=O)c2c(C)cc(C)cc2C)CC1 (configuration not stated) | 21µM* | -30% | 10 | -5%[12.7 µM] | 31% | -1%
CCN(C(=O)CSc1nnc(-c2ccc(F)cc2)n1C)C1CCS(=O)(=O)C1 (configuration not stated) | -8% | -15% | -2 | · | 12% | ·
Cc1cc(/C=C2/C(=N)N3C(=NC2=O)SN=C3S(C)(=O)=O)c(C)n1-c1ccccc1F | ? | ? | -62* | 50µM* | -12% | 45µM*
SMILES | PLK1 PBD inh | JMJD2A Tudor inh | PI5P4Ka inh | G9a inh | HP1b chromo inh | BAZ2B inh
CC(C)(C)C1=CC(=Nc2ccccc2N)C=C(C(C)(C)C)C1=O | -1% | 4µM* | -3 | 29%[59 µM] | 4.5µM* | 4%
Cc1ccc(S(=O)(=O)Nc2c(C)nc3nc(C)[nH]n3c2=O)cc1 | -13% | ? | 1 | 79µM* | -6% | 10%
Cc1cc2c(s1)c1cnn(Cc3ccc(C#N)cc3)c(=O)c1n2C | · | -3% | · | · | · | ·
CCOC(=O)C1CCN(S(=O)(=O)c2ccc(OC)c(C(=O)N3CCCCC3)c2)CC1 | -11% | -4% | -2 | -5% | 6% | 6%
CCCCC/C=C\C\C=C/C=C/C=C/[C@@H](SC[C@H](N)C(=O)NCC(=O)O)[C@@H](O)CCCC(=O)O | · | · | · | 28%[59 µM] | · | ·
O=C(Nc1ccc2c(c1)OCO2)c1cc(C2CC2)on1 | -13% | -25% | -17 | -35%[59 µM] | 14% | -11%
Cc1ccc(C)c(N2CCN(C(=O)NCc3noc4ccccc34)CC2)c1 | · | -22% | · | -3%[59 µM] | 16% | -3%
CCCCOc1ccc(N=Nc2ccc(N)nc2N)cn1 | -8% | 35µM* | 6 | 20%[0.501 µM] | ? | 14%
Cc1ccc(NC(=O)CSc2nncn2N)cc1C | 6% | 12% | -3 | 66% | 35% | 6%
COc1ccccc1Nc1sc(C(=O)c2ccc(C)cc2C)c(N)c1S(=O)(=O)c1ccccc1 | · | -31% | · | -24%[59 µM] | 14%[57 µM] | -21%
Cc1[nH]c(=S)c(C#N)c(-c2ccccc2)c1C(=O)Nc1ccccc1 | ? | 79µM* | ? | ? | -3% | -15%
CC1=C(CC(=O)O)c2cc(F)ccc2/C1=C\c1ccc(S(C)=O)cc1 (configuration not stated) | ? | -32% | -13 | 8.4µM*! | 27% | 0%
COC(=O)c1ccc(C(=O)N=c2sccn2C)cc1 | -7% | -8% | 2 | 19% | 29% | -8%
CC(=O)c1ccc(N/N=C2/CCCNC2=O)cc1 | -12% | -30% | -4 | 25% | 36% | -2%
O=C1CSC(c2cn(-c3ccccc3)nc2-c2ccccc2)N1Cc1ccco1 (configuration not stated) | -12% | ? | 8 | 11µM* | -14% | ?
Cc1cc(CNC(=O)c2ccc(C)c([N+](=O)[O-])c2)c2ccccc2n1 | -11% | -8% | -9 | 35µM* | 22% | -35%
